# The supplement of paper PMC8975748
# System: Saccharomyces cerevisiae BY4741 SeMeCo community
# Assay: z-score of subpopulation abundance vs DMSO median, subpopulation auxotrophic for M; higher = larger share of this subpopulation than in DMSO controls
# Details: 10 µM; 24 h; SM minimal medium; subpopulation (auxotrophy): M
# How it was run: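 A community of Saccharomyces cerevisiae BY4741 was built from four plasmids that each restored one auxotrophy and encoded a distinct fluorescent protein. Pre-grown overnight to OD600 1.0 and diluted to 0.3, it was dispensed at 70 µl into 384-well plates acoustically predosed with library drugs for a final 10 µM, and grown 24 h in minimal SM medium. Cells were then paraformaldehyde-fixed and imaged by automated confocal microscopy. Thresholds and autofluorescence correction came from single-auxotroph fluorescent strains, and each subpopulation's abundance was scored as a z-score relative to the vehicle-well median.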
row,Compound,z-score of subpopulation abundance
1,COc1cc(NS(=O)(=O)c2ccc(N)cc2)nc(OC)n1 [SulfadiMethoxine sodium],0.96
2,CCN1CCN(c2cc3c(cc2F)c(=O)c(C(=O)O)cn3C2CC2)CC1 [Enrofloxacin],0.24
3,O=C1CN(/N=C/c2ccc(-c3ccc([N+](=O)[O-])cc3)o2)C(=O)N1 [Dantrolene sodium],0.97
4,Cc1cc(-c2ccc(/N=N/c3ccc4c(S(=O)(=O)O)cc(S(=O)(=O)O)c(N)c4c3O)c(C)c2)ccc1/N=N/c1ccc2c(S(=O)(=O)O)cc(S(=O)(=O)O)c(N)c2c1O [Evans Blue],-14.3
5,NC[C@H]1O[C@H](O[C@H]2[C@H](O)[C@@H](O[C@H]3O[C@H](CO)[C@@H](O)[C@H](N)[C@H]3O)[C@H](N)C[C@@H]2N)[C@H](N)C[C@@H]1O [Tobramycin],0.73
6,CCc1cccc2c3c([nH]c12)C(CC)(CC(=O)O)OCC3 (centres undefined) [Etodolac],-0.55
7,"CO[C@H]1C[C@@H]2CC[C@@H](C)[C@@](O)(O2)C(=O)C(=O)N2CCCC[C@H]2C(=O)O[C@H]([C@H](C)C[C@@H]2CC[C@@H](OP(C)(C)=O)[C@H](OC)C2)CC(=O)[C@H](C)/C=C(\C)[C@@H](O)[C@@H](OC)C(=O)[C@H](C)C[C@H](C)/C=C/C=C/C=C/1C [Ridaforolimus (Deforolimus, MK-8669)]",-1.24
8,CC1=CC[C@@](O)(C(C)C)CC1 [Terpinen-4-ol],-1.02
9,CC[C@@H]1/C=C(\C)C[C@H](C)C[C@H](OC)[C@H]2O[C@@](O)(C(=O)C(=O)N3CCCC[C@H]3C(=O)O[C@H](/C(C)=C/[C@@H]3CC[C@H](Cl)[C@H](OC)C3)[C@H](C)[C@@H](O)CC1=O)[C@H](C)C[C@@H]2OC [Pimecrolimus],1.75
